Data taken from ChEMBL document CHEMBL1961873, “Compounds: GSK PKIS; Assays: Nanosyn kinase panel” (2012).

Columns and labels:
[1] = biological target: Mast/stem cell growth factor receptor Kit (Homo sapiens) (UniProt P10721); settings: at 1 µM
[2] = system: Mast/stem cell growth factor receptor Kit (Homo sapiens), P10721 [D816V]; settings: at 0.1 µM
[3] = system: Mast/stem cell growth factor receptor Kit (Homo sapiens), P10721 [D816V]; settings: at 1 µM
[4] = system: Mast/stem cell growth factor receptor Kit (Homo sapiens), P10721 [T670I]; settings: at 0.1 µM
[5] = system: Mast/stem cell growth factor receptor Kit (Homo sapiens), P10721 [T670I]; settings: at 1 µM
[6] = system: Mast/stem cell growth factor receptor Kit (Homo sapiens), P10721 [V560G]; settings: at 0.1 µM
[7] = system: Mast/stem cell growth factor receptor Kit (Homo sapiens), P10721 [V560G]; settings: at 1 µM
[8] = biological target: Tyrosine-protein kinase Lck (Homo sapiens) (UniProt P06239); settings: at 0.1 µM
[9] = biological target: Tyrosine-protein kinase Lck (Homo sapiens) (UniProt P06239); settings: at 1 µM
[10] = biological target: Leukocyte tyrosine kinase receptor (Homo sapiens) (UniProt P29376); settings: at 0.1 µM
[11] = biological target: Leukocyte tyrosine kinase receptor (Homo sapiens) (UniProt P29376); settings: at 1 µM
[12] = biological target: Tyrosine-protein kinase Lyn (Homo sapiens) (UniProt P07948); settings: at 0.1 µM
[13] = biological target: Tyrosine-protein kinase Lyn (Homo sapiens) (UniProt P07948); settings: at 1 µM
[14] = biological target: Tyrosine-protein kinase Lyn (Homo sapiens) (UniProt P07948); settings: at 0.1 µM; remark: listed apart in the source
[15] = biological target: Tyrosine-protein kinase Lyn (Homo sapiens) (UniProt P07948); settings: at 1 µM; remark: listed apart in the source
[16] = biological target: T1, Tyrosine-protein kinase Mer (Homo sapiens) (UniProt Q12866); settings: at 0.1 µM
T1 sequence (whole entry): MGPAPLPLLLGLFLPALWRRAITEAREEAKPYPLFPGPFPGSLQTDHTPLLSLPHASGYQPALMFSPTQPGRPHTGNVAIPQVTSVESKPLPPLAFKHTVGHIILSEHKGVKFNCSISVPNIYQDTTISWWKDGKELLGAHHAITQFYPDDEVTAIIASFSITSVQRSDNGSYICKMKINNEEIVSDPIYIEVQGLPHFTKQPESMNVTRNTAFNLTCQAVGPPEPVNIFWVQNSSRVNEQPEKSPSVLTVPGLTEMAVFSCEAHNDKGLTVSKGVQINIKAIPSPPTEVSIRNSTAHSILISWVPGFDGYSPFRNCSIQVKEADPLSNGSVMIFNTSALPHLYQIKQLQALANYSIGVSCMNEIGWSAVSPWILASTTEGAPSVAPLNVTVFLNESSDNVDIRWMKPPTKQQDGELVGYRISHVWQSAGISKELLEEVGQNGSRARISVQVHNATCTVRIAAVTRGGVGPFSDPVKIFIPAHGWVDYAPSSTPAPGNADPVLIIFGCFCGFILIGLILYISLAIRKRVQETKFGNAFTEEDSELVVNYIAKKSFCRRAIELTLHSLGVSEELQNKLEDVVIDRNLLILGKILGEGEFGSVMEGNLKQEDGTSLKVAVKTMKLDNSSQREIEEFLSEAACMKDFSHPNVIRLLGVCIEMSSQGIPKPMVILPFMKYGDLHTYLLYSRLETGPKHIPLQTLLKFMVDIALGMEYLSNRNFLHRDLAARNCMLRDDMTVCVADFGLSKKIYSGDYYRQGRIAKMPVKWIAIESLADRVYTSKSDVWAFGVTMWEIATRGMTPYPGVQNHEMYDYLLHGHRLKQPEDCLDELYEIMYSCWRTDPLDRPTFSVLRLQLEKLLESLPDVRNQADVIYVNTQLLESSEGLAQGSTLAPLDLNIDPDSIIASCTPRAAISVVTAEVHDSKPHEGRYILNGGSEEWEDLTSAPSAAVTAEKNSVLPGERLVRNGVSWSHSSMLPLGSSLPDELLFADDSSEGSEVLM

[17] = biological target: T1, Tyrosine-protein kinase Mer (Homo sapiens); settings: at 1 µM
[18] = biological target: Hepatocyte growth factor receptor (Homo sapiens) (UniProt P08581); settings: at 0.1 µM
[19] = biological target: Hepatocyte growth factor receptor (Homo sapiens) (UniProt P08581); settings: at 1 µM
[20] = biological target: T2, Muscle, skeletal receptor tyrosine-protein kinase (Homo sapiens) (UniProt O15146); settings: at 0.1 µM;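 further: values are mean inhibition of MuSK from the GSK PKIS kinase screening panel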
T2 sequence (whole entry): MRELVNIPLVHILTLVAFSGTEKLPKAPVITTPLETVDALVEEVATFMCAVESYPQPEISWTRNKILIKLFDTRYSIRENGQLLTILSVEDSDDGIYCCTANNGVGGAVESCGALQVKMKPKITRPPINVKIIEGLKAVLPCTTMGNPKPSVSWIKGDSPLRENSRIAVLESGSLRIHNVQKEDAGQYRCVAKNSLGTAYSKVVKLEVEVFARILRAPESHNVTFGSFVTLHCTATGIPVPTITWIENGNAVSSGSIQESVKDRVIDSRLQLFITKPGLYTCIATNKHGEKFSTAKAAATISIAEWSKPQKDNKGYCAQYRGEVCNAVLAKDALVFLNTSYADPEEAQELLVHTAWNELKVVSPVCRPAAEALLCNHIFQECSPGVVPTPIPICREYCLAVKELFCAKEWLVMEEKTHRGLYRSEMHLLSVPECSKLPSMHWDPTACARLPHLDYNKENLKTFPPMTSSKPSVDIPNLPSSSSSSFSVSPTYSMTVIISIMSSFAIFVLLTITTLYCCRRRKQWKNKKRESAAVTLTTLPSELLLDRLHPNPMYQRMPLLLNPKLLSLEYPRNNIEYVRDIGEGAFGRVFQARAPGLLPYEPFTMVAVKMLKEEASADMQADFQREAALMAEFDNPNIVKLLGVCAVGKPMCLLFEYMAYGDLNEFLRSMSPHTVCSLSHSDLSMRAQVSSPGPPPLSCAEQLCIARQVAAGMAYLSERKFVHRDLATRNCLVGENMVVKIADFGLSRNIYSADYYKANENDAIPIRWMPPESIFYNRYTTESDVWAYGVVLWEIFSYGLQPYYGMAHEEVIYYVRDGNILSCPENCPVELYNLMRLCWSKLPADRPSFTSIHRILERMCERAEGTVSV

Sequence of Tyrosine-protein kinase Lyn (Homo sapiens) (P07948 2-512 limits assumed): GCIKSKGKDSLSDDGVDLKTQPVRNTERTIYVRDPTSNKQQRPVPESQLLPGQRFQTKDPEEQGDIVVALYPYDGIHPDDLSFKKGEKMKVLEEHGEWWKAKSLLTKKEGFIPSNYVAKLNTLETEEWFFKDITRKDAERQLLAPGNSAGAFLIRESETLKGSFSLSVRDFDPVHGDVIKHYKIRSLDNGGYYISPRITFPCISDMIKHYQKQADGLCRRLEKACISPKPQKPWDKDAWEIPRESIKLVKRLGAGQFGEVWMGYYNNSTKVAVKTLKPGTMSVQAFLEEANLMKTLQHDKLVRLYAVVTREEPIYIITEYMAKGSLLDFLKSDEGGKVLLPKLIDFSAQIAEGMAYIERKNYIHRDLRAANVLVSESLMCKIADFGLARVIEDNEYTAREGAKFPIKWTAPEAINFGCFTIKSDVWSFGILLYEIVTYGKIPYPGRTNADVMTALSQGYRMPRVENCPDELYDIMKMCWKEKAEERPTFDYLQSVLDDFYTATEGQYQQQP
Sequence of Mast/stem cell growth factor receptor Kit (Homo sapiens), P10721 [V560G] (P10721 whole entry V560G): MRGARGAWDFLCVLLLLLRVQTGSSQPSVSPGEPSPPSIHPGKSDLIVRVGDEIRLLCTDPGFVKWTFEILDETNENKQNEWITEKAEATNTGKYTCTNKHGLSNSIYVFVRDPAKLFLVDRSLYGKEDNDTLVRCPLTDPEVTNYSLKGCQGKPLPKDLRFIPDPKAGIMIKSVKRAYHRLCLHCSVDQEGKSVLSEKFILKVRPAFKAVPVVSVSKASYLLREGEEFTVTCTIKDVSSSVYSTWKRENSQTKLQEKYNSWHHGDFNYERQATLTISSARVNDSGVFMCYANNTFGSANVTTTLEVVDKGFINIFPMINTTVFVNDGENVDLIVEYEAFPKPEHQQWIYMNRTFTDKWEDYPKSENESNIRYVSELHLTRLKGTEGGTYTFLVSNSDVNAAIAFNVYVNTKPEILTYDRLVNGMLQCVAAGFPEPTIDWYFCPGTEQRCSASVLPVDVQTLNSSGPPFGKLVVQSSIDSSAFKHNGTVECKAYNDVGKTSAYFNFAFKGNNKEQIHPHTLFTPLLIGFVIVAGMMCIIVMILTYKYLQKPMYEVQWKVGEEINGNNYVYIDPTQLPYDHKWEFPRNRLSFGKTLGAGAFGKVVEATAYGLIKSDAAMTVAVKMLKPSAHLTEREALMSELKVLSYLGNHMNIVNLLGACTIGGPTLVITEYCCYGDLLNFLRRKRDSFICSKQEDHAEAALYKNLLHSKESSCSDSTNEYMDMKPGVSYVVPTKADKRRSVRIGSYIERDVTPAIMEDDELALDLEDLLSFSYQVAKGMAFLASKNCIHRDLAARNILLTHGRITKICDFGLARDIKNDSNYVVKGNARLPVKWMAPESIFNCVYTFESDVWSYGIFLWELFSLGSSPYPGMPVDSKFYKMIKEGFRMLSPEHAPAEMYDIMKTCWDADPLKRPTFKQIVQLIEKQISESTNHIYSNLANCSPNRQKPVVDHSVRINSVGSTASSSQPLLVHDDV
Sequence of Mast/stem cell growth factor receptor Kit (Homo sapiens) (P10721 whole entry): as the sequence (P10721 whole entry V560G) above, with G560V counted along it
Sequence of Leukocyte tyrosine kinase receptor (Homo sapiens) (P29376 whole entry): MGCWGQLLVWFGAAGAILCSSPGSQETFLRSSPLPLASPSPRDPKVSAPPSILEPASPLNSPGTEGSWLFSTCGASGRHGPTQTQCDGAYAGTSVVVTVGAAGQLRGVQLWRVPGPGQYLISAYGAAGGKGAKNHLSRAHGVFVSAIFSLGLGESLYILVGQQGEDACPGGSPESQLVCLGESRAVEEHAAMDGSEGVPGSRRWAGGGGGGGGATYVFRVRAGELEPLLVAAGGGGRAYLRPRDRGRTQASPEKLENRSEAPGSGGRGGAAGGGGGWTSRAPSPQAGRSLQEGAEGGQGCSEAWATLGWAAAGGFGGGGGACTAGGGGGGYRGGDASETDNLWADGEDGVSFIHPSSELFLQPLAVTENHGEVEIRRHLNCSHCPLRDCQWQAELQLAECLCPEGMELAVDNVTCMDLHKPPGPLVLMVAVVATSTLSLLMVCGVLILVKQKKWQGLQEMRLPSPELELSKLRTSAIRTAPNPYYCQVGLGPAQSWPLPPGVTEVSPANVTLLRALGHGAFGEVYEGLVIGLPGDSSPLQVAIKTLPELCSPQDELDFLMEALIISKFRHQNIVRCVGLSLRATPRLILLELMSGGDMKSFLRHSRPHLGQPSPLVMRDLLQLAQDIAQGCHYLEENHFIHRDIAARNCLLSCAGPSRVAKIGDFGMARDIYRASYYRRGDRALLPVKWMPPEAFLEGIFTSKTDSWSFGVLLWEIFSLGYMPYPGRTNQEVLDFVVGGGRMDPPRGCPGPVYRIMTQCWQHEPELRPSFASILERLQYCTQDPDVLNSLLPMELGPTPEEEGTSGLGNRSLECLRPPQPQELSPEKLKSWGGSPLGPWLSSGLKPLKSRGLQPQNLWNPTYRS
Sequence of Mast/stem cell growth factor receptor Kit (Homo sapiens), P10721 [T670I] (P10721 whole entry T670I): as the sequence (P10721 whole entry V560G) above, with G560V, T670I counted along it
Sequence of Hepatocyte growth factor receptor (Homo sapiens) (P08581 whole entry): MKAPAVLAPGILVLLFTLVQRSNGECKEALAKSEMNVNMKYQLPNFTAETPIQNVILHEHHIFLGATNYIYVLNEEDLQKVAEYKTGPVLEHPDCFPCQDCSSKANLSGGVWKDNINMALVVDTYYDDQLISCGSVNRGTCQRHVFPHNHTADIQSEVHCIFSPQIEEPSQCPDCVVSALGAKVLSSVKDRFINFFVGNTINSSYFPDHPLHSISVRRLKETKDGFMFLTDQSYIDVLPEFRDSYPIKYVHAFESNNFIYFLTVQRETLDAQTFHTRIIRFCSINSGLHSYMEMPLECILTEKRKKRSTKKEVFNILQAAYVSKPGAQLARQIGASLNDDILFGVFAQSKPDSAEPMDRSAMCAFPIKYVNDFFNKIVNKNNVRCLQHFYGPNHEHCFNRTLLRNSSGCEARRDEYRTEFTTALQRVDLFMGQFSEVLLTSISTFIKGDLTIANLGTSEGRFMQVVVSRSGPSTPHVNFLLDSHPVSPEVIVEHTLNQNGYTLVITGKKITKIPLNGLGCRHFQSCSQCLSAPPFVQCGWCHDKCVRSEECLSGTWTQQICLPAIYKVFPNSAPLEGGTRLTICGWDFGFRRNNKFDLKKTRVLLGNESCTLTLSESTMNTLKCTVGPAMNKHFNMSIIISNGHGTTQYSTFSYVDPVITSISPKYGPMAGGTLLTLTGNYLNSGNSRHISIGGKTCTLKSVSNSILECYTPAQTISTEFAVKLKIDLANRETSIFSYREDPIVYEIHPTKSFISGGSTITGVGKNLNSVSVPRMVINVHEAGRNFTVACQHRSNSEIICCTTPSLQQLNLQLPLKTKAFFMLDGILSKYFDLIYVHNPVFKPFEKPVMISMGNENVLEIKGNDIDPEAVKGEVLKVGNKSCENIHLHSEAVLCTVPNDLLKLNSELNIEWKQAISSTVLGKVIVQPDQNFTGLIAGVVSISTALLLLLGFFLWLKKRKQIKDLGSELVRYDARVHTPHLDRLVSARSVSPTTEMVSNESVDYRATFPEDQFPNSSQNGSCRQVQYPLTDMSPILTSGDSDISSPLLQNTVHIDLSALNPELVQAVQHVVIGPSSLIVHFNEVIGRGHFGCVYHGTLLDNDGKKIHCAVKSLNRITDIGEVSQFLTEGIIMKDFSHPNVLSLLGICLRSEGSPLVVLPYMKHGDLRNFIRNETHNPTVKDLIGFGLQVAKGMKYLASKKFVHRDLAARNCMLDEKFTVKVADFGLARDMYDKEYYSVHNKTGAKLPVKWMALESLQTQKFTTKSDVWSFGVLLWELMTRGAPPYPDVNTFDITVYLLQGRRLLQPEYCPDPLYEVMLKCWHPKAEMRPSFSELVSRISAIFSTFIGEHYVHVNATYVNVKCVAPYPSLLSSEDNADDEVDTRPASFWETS
Sequence of Mast/stem cell growth factor receptor Kit (Homo sapiens), P10721 [D816V] (P10721 whole entry D816V): as the sequence (P10721 whole entry V560G) above, with G560V, D816V counted along it
Sequence of Tyrosine-protein kinase Lck (Homo sapiens) (P06239 2-509 limits assumed): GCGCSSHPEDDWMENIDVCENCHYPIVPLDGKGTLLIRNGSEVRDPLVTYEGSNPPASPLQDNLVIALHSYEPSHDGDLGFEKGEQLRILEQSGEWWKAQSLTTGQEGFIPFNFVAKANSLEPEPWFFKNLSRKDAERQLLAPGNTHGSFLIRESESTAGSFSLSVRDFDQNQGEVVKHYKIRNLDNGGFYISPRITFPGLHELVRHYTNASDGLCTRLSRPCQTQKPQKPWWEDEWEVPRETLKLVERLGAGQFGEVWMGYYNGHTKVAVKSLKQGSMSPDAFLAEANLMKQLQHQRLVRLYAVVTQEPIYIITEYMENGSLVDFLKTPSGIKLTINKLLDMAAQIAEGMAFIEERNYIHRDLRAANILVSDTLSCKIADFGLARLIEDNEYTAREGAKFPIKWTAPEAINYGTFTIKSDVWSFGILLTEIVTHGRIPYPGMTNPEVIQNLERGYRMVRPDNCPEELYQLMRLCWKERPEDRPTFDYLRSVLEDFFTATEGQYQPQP

Row | SMILES | inhibition [1] | inhibition [2] | inhibition [3] | inhibition [4] | inhibition [5] | inhibition [6] | inhibition [7] | inhibition [8] | inhibition [9] | inhibition [10] | inhibition [11] | inhibition [12] | inhibition [13] | inhibition [14] | inhibition [15] | inhibition [16] | inhibition [17] | inhibition [18] | inhibition [19] | inhibition [20]
1 | Cc1nn(C)c2cc(N(C)c3ccnc(Nc4cccc(S(N)(=O)=O)c4)n3)ccc12 | 88% | 2.13% | 5.94% | 5.8% | 38.2% | 4.37% | 37.3% | 14% | 57.4% | 5.42% | 29% | 13.6% | 51.3% | 9.71% | 46.8% | 2.42% | 18.8% | 7.18% | 37.1% | 2.31%
2 | O=C1NC(=O)C(c2ccccc2Cl)=C1Nc1cccc(O)c1 | 0.62% | 2.13% | 2.69% | -1.05% | -0.04% | 0.38% | 1.68% | 2.08% | 5.21% | 0.86% | 1.2% | 5.68% | 3.94% | 1.34% | 2.65% | 1.63% | 4.66% | 1.79% | -0.4% | 3.23%
3 | COc1ccc(COc2ccc(Cc3cnc(N)nc3N)cc2OC)cc1 | 7.39% | -2.58% | -2.51% | -2.93% | -3.14% | 5.62% | 8.16% | 0.03% | 2.78% | -1.03% | -0.41% | 0.58% | 0.33% | 0.18% | 2.08% | 2.31% | 3.48% | 2.14% | 5.98% | 4.72%
4 | O=C(Nc1n[nH]c2nc(-c3ccco3)c(Br)cc12)C1CC1 | 4.71% | 4% | -1.99% | 2.25% | 1.3% | 1.23% | 1.62% | 1.39% | 6.71% | 1.93% | 0.72% | 4.37% | 4.24% | 2.54% | 3.6% | 1.42% | 4.5% | 1.38% | 6.65% | 2.24%
5 | CC1=C(C(=O)Nc2ccc3[nH]ncc3c2)C(c2ccc(Cl)c(Cl)c2)CC(=O)N1 (stereo not given) | 2.48% | -0.94% | 1.14% | 0.21% | 1.52% | 2.42% | 4.56% | 4.63% | 30% | 1.06% | 0.02% | 3.35% | 9.96% | 2.18% | 7.24% | 0.79% | 1.25% | -0.1% | 5.85% | 2.88%
6 | CN(C)c1cc2c(Nc3ccc4nc(Cc5ccccc5)[nH]c4c3)ncnc2cn1 | 19.2% | 7.07% | 7.56% | 2.88% | 6.63% | 1.39% | 7.78% | 7.36% | 33% | 6.47% | 3.97% | 9.84% | 32.1% | 7.8% | 28.7% | 1.94% | 8.97% | 0.15% | 5.85% | 2.63%
7 | Nc1ncnc2occ(-c3ccc(NC(=O)Nc4cc(C(F)(F)F)cc(C(F)(F)F)c4)cc3)c12 | 90.6% | -2.07% | 10.8% | 22% | 88.4% | 33.8% | 82.2% | 6.28% | 38.8% | 2.1% | 23.7% | 4.96% | 37% | 3.86% | 34% | 0.69% | 14.4% | -0.72% | 10.3% | 77.6%
8 | COc1cc(C)c(NC(=O)CN(C)C)cc1Nc1nc(Nc2cccc(F)c2C(N)=O)c2cc[nH]c2n1 | 4.07% | 2.88% | 1.48% | 0.3% | 0.56% | 0.02% | 0.48% | 1.38% | 1.74% | 92.9% | 95.6% | 3.5% | 1.33% | 2.46% | -0.14% | 2.47% | 7.53% | 3.32% | -1.66% | 5.47%
9 | COc1ccc(-c2ccncc2)cc1C(N)=O | 8.81% | 5.33% | 6.29% | 2.7% | 5.32% | -1.34% | -1.88% | 3.42% | 4.47% | 5.46% | 5.79% | 4.67% | 4.69% | 2.01% | 4.65% | 2.57% | 5.63% | 3.93% | 5.8% | 2.42%
10 | O=C1NC(=O)C(c2cccc(Cl)c2)=C1Nc1ccc(O)c(Cl)c1 | -2.75% | 0.75% | -6.88% | -1.24% | -2.14% | -1.77% | 1.92% | 1.6% | 6.56% | 0% | 0.35% | 1.27% | 3.18% | 0.38% | 3.63% | -0.5% | 3.08% | 0.77% | 3.7% | 0.25%
11 | CNC(=O)c1cncc(/C=C/c2c(Cl)cccc2Cl)c1 | 33.4% | 2.74% | 1.88% | 0.36% | 0.46% | -1.49% | 10.9% | 1.21% | 9.89% | 3.47% | 5.04% | 11.1% | 48.7% | 7.62% | 43.5% | 2.3% | 2.24% | 2.67% | 1.88% | 3.75%
12 | COc1cc2ncn(-c3cc(OCc4ccccc4C(F)(F)F)c(C(N)=O)s3)c2cc1OC | 20.5% | 5.23% | 7.66% | 3.55% | 9.7% | -1.78% | 2.96% | 0.99% | 12.6% | 2.36% | 4.35% | 6.12% | 21.5% | 3.89% | 17.4% | 2.08% | 9.28% | 4.37% | 19.5% | 11%
13 | NC(=O)c1cccc(Nc2nccc(Nc3cccc4[nH]ncc34)n2)c1 | 91.1% | -2.32% | 14.6% | -2.9% | 4.51% | 5.52% | 22.5% | 36.7% | 81.8% | 4.75% | 39% | 58.5% | 91.3% | 52.3% | 88.9% | -0.28% | 8.27% | -1.63% | 4.73% | 1.07%
